From PubChem BioAssay AID1733 (National Center for Advancing Translational Sciences (NCATS), 2009) come the findings set out here.

Records with an inconclusive call do not appear. A number with no mark means an inactive call. The source made the active and inactive calls. The call rests on the fitted dose curve; in most records, active means well fitted inhibition curve with a large enough effect; inconclusive means small, poorly fitted or top-dose-only effect; inactive means flat fitted curve, though single readings scatter.

For the assay, the target named is Luciferin 4-monooxygenase (Photinus pyralis) (UniProt P08659). Nature of the assay: Counterscreen Assay for Enhancers of SMN2 Splice Variant Expression: Interaction with Luciferase Reporter. The note with it: purified firefly luciferase, luminescence, 5 min; series mostly up to 40.3 µM; activity change, negative = inhibition: at the top concentration. An outline of the steps: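 Cell-free counterscreen with purified firefly luciferase (5 nM) in 50 mM Tris-acetate pH 7.6, 10 mM Mg acetate, 0.05% BSA, 0.01% Tween. Compound incubated 5 min at room temperature, then luminescence read after britelite plus detection reagent.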
Luciferin 4-monooxygenase (Photinus pyralis), sequence (P08659 whole entry, looked up, canonical isoform): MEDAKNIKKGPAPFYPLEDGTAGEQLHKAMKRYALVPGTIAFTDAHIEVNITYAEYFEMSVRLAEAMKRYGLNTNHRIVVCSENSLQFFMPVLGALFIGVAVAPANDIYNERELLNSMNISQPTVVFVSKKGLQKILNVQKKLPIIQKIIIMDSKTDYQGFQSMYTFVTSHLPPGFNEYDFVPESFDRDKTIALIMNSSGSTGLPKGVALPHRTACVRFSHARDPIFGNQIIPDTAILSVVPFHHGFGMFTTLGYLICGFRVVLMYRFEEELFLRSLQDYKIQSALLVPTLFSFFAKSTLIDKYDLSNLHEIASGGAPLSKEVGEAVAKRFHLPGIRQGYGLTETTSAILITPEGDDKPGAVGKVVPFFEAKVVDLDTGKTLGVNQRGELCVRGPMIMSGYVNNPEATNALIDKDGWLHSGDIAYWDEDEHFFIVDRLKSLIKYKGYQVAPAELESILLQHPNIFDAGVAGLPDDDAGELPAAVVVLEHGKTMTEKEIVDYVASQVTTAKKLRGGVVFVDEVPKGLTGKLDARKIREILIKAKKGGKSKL
Background: Counterscreens check selectivity or assay interference.
With `CCCSc1nnc2c(n1)OC(c1sccc1C)Nc1ccccc1-2` (stereo unspecified), the Potency is 14.1 µM (active).
In the case of `O=C(Cc1c(F)cccc1Cl)N1CCN(C(=O)c2ccco2)CC1`, the activity change, negative = inhibition is -0.165% [at 48.7 pM].
Consider `OCCCNc1nc(-c2ccc(Br)cc2)nnc1-c1ccc(Cl)cc1`, for which the “activity change, negative = inhibition” value is -2.32%.
On to `CCCCOC(C)n1cc(F)c(=O)[nH]c1=O` (stereo unspecified), for which the “activity change, negative = inhibition” value is 16.9%.
Regarding `Cc1oncc1C(=O)Nc1ccc(C(F)(F)F)cc1`, the Potency was 0.891 µM (active).
Regarding `O=C(NCCc1cn2ccsc2n1)c1cccs1`, the activity change, negative = inhibition is -9.66% [at 48.7 pM].
Consider `CCOc1c(Cl)cc(C(=O)Nc2ccccc2C(=O)O)cc1Cl`, for which the Potency was 3.98 µM (active).
As for `Clc1ccc(-c2nnc(-c3ccccc3)nc2N2CCSCC2)cc1`, the Potency was 11.2 µM (active).
As for `COCCCN1C(=O)C(=O)/C(=C(/O)c2ccc3c(c2)CC(C)O3)C1c1cccnc1` (stereo unspecified), the activity change, negative = inhibition was 4.07% [at 48.7 pM].
Take `NC(=O)C1(N2CCCCC2)CCN(c2nc(-c3ccccc3)cs2)CC1`: the “activity change, negative = inhibition” value was -5.31%.
Consider `OC[C@H]1O[C@@H](n2cnc3c(Nc4ccccc4)ncnc32)[C@H](O)[C@H]1O`, for which the “activity change, negative = inhibition” value is -1.32% [at 51 µM].
On the same count and under the same terms, in the case of `Cc1ccc(-c2csc(N3CCC(NS(=O)(=O)c4ccc5c(c4)OCCO5)CC3)n2)cc1` it was 23.9%; in that of `FC(F)C(F)(F)C1=CC(c2cccs2)=NCCN1`, -4.71% [at 48.7 pM].
In the case of `COc1c(C)c2c(c(O)c1C/C=C(\C)CCC(=O)O)C(=O)OC2`, the Potency entry is “inactive”.
For `FC(F)(F)c1cccc(-c2nnc(-c3ccccc3)c(N3CCOCC3)n2)c1`, the “activity change, negative = inhibition” value is 1.02%.
As for `CCOC(=O)c1c(-c2cccc(C)c2)csc1NC(=O)c1c(-c2ccccc2)noc1C`, the activity change, negative = inhibition was -9.91% [at 48.7 pM].
